From PubChem BioAssay (NCATS)
Where “and” joins values, the source holds several entries; their conditions need not be identical. Equal values may be shown once. Inconclusive results are not listed. Calls of active or inactive are those of the source. Unless noted, the call rests on the fitted dose curve; in most records, active means well fitted cell-killing curve with a large enough effect; inconclusive means small, poorly fitted or top-dose-only effect, or effect the other way; inactive means flat fitted curve, though single readings scatter.

experiment: qHTS assay for cell viability of HEK293 cells (AID 743288); details: ATP luminescence (CellTiter-Glo), 18 h, stronger effect = lower value; further: on the % scale 0 is the no-effect control and ±100 the full control effect; nearly all actives have a fitted effect of over 50% in size
In short: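 ATP luminescence (CellTiter-Glo) reports metabolically competent cell number after parental HEK293 cells, 2,000/well, were treated with DMSO-dissolved compounds for 18 h at 37 C; reagent incubation 30 min, room temperature.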

SMILES	max response
CC(C)NC(C)C	4.29% (inactive)
C[C@]12CCC(=O)C=C1CC[C@@H]1[C@@H]2CC[C@]2(C)C(=O)CC[C@@H]12	-2.66% (inactive)
O=C(O)CCCc1ccc(N(CCCl)CCCl)cc1	-9.24% (inactive) and -11.4% (inactive)
Nc1ccccc1	-4.37% (inactive)
CC(C)c1cccc(C(C)C)c1O	-1.26% (inactive)
CCCC(C)(COC(N)=O)COC(N)=O	2.5% (inactive) and 7.62% (inactive)
CCC(C)(C)c1ccc(O)cc1	6.76% (inactive) and -11.5% (inactive)
COc1cc(OC)c(OC)cc1C=O	-1.47% (inactive)
COC(=O)C(c1ccccc1)C1CCCCN1 (centres undefined)	-2.58% (inactive) and -3.35% (inactive)
C[C@]12CCC(=O)C=C1CC[C@@H]1[C@@H]2CC[C@@]2(C)[C@H]1CC[C@]2(C)O	-18% (inactive)
COP(=S)(OC)Oc1ccc(SC)c(C)c1	2.92% (inactive) and -23.3% (inactive)
Nc1ccccc1C(=O)O	2.79% (inactive)
Oc1ccc(Cl)cc1	-5.89% (inactive)
NCCc1ccc(O)cc1	-6.56% (inactive)
O=P1(N(CCCl)CCCl)NCCCO1 (centres undefined)	-14.2% (inactive) and 0.164% (inactive)

experiment: qHTS assay for cell viability of the p53RE-bla HCT-116 cell line (AID 743292); details: p53RE-bla HCT-116 viability, ATP luminescence, 16 h; series mostly up to 95 µM; activity change, negative = cytotoxicity: at the top concentration; further: on the % scale 0 is the no-effect control and ±100 the full control effect; nearly all actives have a fitted effect of over 55% in size
In short: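 Viability of compound-treated p53RE-bla HCT-116 cells is taken from ATP-dependent luciferase luminescence. Treatment lasts 16 h at 37 C after a 5 h settling period; detection follows 30 min at room temperature.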

SMILES	activity change, negative = cytotoxicity	Potency
CC(C)NC(C)C	-0.268% (inactive)	
C[C@]12CCC(=O)C=C1CC[C@@H]1[C@@H]2CC[C@]2(C)C(=O)CC[C@@H]12		inactive
O=C(O)CCCc1ccc(N(CCCl)CCCl)cc1		inactive
Nc1ccccc1	0.0959% (inactive)	
CC(C)c1cccc(C(C)C)c1O	4.24% (inactive)	
CCCC(C)(COC(N)=O)COC(N)=O		inactive
CCC(C)(C)c1ccc(O)cc1		inactive
COc1cc(OC)c(OC)cc1C=O	-8.12% (inactive)	
COC(=O)C(c1ccccc1)C1CCCCN1 (centres undefined)		inactive
C[C@]12CCC(=O)C=C1CC[C@@H]1[C@@H]2CC[C@@]2(C)[C@H]1CC[C@]2(C)O	4.46% (inactive)	
COP(=S)(OC)Oc1ccc(SC)c(C)c1		inactive
Nc1ccccc1C(=O)O	-9.62% (inactive)	
Oc1ccc(Cl)cc1	-8.83% (inactive)	
NCCc1ccc(O)cc1	0.406% (inactive)	
O=P1(N(CCCl)CCCl)NCCCO1 (centres undefined)		inactive

experiment: qHTS profiling of the MIPE4 collection as inhibitors of Plasmodium falciparum (3D7) proliferation (AID 743344; call rule not given here;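 further: scaled between DMSO vehicle wells and 0.29 µM artemisinin as full inhibition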); details: P. falciparum 3D7 in erythrocytes, SYBR Green DNA fluorescence, 72 h; at 28.5 µM (top of the series) unless noted
In short: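 Parasite DNA was quantified by SYBR Green I fluorescence (ex 485, em 535 nm) after overnight lysis in saponin/Triton buffer at room temperature. Cultures at 0.3% parasitemia and 2.5% hematocrit were first exposed to compound for 72 h at 37 C; signals were normalised to artemisinin (0.29 uM) and vehicle wells.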

SMILES	parasite growth, % of DMSO control
O=C(O)CCCc1ccc(N(CCCl)CCCl)cc1	70.9%
CC(C)c1cccc(C(C)C)c1O	89.1%
CN1C(=O)CCS(=O)(=O)C1c1ccc(Cl)cc1 (centres undefined)	98.6%
COc1cc(OC)c(OC)cc1C=O	98%
CC(C)N(CCC(C(N)=O)(c1ccccc1)c1ccccn1)C(C)C (centres undefined)	105%
Cn1c(=O)c2[nH]cnc2n(C)c1=O	85.4%
CCC1(c2ccc(N)cc2)CCC(=O)NC1=O (centres undefined)	89%
CC(NC(C)(C)C)C(=O)c1cccc(Cl)c1 (centres undefined)	26.6%
O=P1(N(CCCl)CCCl)NCCCO1 (centres undefined)	42.1%
